hcGAS lum: human cGAS inhibition; recombinant h-cGAS, ATP depletion, Kinase-Glo luminescence; inhibition, % at 12.5 µM; hit rate 0.081% among 290,000;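 also: 0% = vehicle reaction and 100% = reaction without DNA for no activity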
Target sequence (Q8N884 whole entry, looked up): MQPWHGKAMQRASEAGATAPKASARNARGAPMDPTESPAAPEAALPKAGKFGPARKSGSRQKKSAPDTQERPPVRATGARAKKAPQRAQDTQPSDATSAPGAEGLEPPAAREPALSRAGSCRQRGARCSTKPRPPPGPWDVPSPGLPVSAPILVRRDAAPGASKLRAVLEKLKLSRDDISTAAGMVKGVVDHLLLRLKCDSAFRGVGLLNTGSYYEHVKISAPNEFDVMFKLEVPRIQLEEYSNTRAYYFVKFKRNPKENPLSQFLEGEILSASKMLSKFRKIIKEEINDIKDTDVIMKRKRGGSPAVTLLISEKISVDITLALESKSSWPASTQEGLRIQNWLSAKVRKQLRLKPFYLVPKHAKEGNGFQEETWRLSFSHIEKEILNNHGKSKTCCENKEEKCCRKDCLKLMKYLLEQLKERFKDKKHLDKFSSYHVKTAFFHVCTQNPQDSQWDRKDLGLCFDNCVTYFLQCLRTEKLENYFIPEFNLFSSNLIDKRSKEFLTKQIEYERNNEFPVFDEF
NPYLR7 agonist: activates Aedes aegypti NPYLR7 receptor; HEK293T NPYLR7/Galpha15, GCaMP6s calcium fluorescence; activation, % at 10 µM; hit rate 0.15% among 270,000; AID 1259423; in the data active = activation above about 40%;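 also: 0% = vehicle and 100% = reference agonist at the receptor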
mcGAS inh: inhibitors of mouse cGAS; Q8C6L5; recombinant cGAS, Kinase-Glo ATP depletion luminescence; inhibition, % at 12.5 µM; hit rate 0.15% among 160,000; AID 1259399;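 also: 0% = negative control wells and 100% = reference inhibitor with no enzyme activity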
* marks the source's active call; other numbers are inactive results; . = no result shown; + = active, no number; ! = a repeat was not active. An excerpt weighted towards active compounds, which were near 0.28% of everything screened. Rule as the data show it, unless noted: active = inhibition above about 40%; inactive = the rest.

SMILES | hcGAS lum | NPYLR7 agonist | mcGAS inh
CC(C)(CNC(=O)Nc1nccs1)N1CCc2ccccc2C1 | -4 | -1 | .
C=CCn1ncc(-c2nc3c(cnn3C3CCCCC3)[nH]2)c1C | -1 | -2 | .
O=C(O[C@@H]1Cc2c(O)cc(O)cc2O[C@@H]1c1ccc(O)c(O)c1)c1cc(O)c(O)c(O)c1 | 49* | -5 | .
Cc1cccc(NS(=O)(=O)c2c(C)nn(C)c2Cl)c1C(=O)O | -8 | 0 | .
Cc1cc(=O)n2[nH]cc(-c3ccc(F)cc3)c2n1 | -7 | -14 | .
Cn1c(C(C#N)=Cc2ccsc2)nc2ccccc21 | 3 | -1 | -1
CCn1nnc2c(NCCC(C)C)ncnc21 | -5 | 9 | .
CC(C)OC(=NCCN1CCCCC1)NC(=O)c1cccc(C(F)(F)F)c1 | 2 | 0 | 1
CC(=O)NC(C(=O)NC(C)c1ccco1)C(C)C (centres undefined) | 0 | -1 | .
Cc1c(C(=O)N2CCN(C)CC2)[nH]c2ccc(OCc3ccccc3)cc12 | -3 | 1 | -3
OC[C@H]1O[C@@H](n2cnc3c(NC4CCCC4)ncnc32)C(O)[C@H]1O (some centres undefined) | -1 | 20 | -3
Cc1cc(O)c(CN2CCCC2)c2c1C(=O)/C(=C/c1cc3ccccc3o1)O2 | -3 | 57* | -2
O=C1/C(=C/c2ccco2)Oc2c1ccc(O)c2CN1CCN(CCO)CC1 | -1 | 56 | -9
CCc1nc2ccc(C(=O)Nc3cccc(OCC(=O)N(C)C)c3)cn2c1N(C=O)CCC(C)C | -10 | -2 | -5
CC(=O)[C@@H]1SC(=N)C(C#N)[C@H]1c1cccs1 (some centres undefined) | 7 | -5 | 2
Nc1nc(Cl)nc2c1ncn2[C@@H]1O[C@H](CO)[C@@H](O)[C@H]1O | 1 | 76* | .
Cc1cccc(Oc2cc(C(C)C)nc(SCc3cccc(C(F)(F)F)c3)n2)c1C | -6 | 25 | -6
O=C1CSC(=S)N1N=Cc1ccc(-c2nc3ccccc3s2)o1 | -1 | 25 | .
O=[N+]([O-])c1ccccc1-n1nc2c3nonc3ccc2[n+]1[O-] | -5 | 1 | -6
O=C(O)c1ccc(-n2c(O)c(C=C3C=Nc4ccccc43)sc2=S)cc1 | -7 | -1 | -1
O=C(CCC1CCCC1)Nc1nc(-c2ccccc2Cl)cs1 | 3 | -3 | .
COc1cccc(NC(=O)NNc2nc3c(-c4ccccc4)nnn3c3ccccc23)c1 | -2 | -6 | -6
O=C(CN1CCCC1c1ccccc1)NCc1ccccc1 (centres undefined) | -5 | 3 | .
COc1ccc(C(=O)N2CCC3(CC2)CN(C2CCC2)CC3CO)cn1 (centres undefined) | 48* | . | -5
O=C1NC(=S)SC1=Cc1c(F)cccc1F | 42* | -10 | .
SMILES | hcGAS lum | NPYLR7 agonist | mcGAS inh
Cc1cc(C=C2Sc3ccccc3N2C)cc(C)[n+]1-c1ccccc1 | -3 | 76* | .
COc1cc(C=C(C#N)C(=O)OC(C)C)cc(Cl)c1O | -4 | 83* | .
O=C(OCC1(O)C(Cl)C=CC(OC(=O)c2ccccc2)C1O)c1ccccc1 (centres undefined) | -2 | -14 | 48*
O=C1/C(=C/N2CCC3(CC2)OCCO3)Oc2cc(O)ccc21 | -7 | -6 | -12
CCN1CCN(C2=CC3=CC(=C(C#N)C#N)CCC3CC2)CC1 (centres undefined) | -9 | + | -3
CC(C)CN(Cc1ccsc1)CC(O)COc1ccc(Cl)cc1 (centres undefined) | -6 | 6 | -4
CN1C(=S)N(CCCN2CCOCC2)C(=O)/C1=C/c1ccc(N(C)C)cc1 | -8 | 60* | -9
COc1cccc(OC)c1OCCCOc1ccc([N+](=O)[O-])cc1 | -1 | -5 | .
Cc1cc(O)c(CN2CCCCC2)c2c1C(=O)/C(=C/c1cc3ccccc3o1)O2 | -4 | 50* | -5
CC(C)CC(=O)N1CCc2[nH]cnc2C12CCCCC2 | 0 | . | -2
CCS(=O)CCNCc1cccc(OCc2ccccn2)c1 (centres undefined) | -9 | 2 | .
CC(=O)c1cccc(NS(=O)(=O)c2cc(C(=O)Nc3ccccc3C)ccc2C)c1 | -3 | 19 | -4
O=C1N=c2ccc(F)cc2=C1c1sc(=S)[nH]c1O | 15 | -1 | 100*
COc1ccc(F)cc1C1=NNC(=NC(C)(C)C)SC1 | -18 | -2 | .
C=c1c(C#N)c2[nH]c(N)c(C#N)c(C)c-2/c1=C\c1ccc(O)cc1 | 11 | 21 | 71*
COCc1cc(C)nc(OCC(=O)N/N=C\c2cc(I)c(O)c([N+](=O)[O-])c2)c1C#N | 28 | 0 | 67*
Cc1nc2nc(-c3cc(Cl)ccc3O)cc(C(=O)O)c2[nH]1 | 9 | -2 | 51*
Cc1cc(C(=O)N(Cc2ccccn2)c2nc3ccc(Cl)cc3s2)on1 | -6 | 7 | -9
COc1cc(-c2cc(=O)c3c(O)c(OC)c(OC)c(OC)c3o2)cc(OC)c1OC | 0 | -3 | .
O=C1/C(=C/c2cc3cc(Br)ccc3o2)Oc2c1ccc(O)c2CN1CCN(CCO)CC1 | -2 | 72* | -3
CCN1CCc2c(sc(NC(=O)c3ccco3)c2-c2nc3ccccc3s2)C1 | 38 | 9 | 39
Cc1ccnc(SCc2cc(=O)c(OC(=O)Cc3ccc(F)cc3)co2)n1 | 5 | -16 | 40*
CCN(CC)CCCC(C)Nc1c2ccc(Cl)cc2nc2ccc(OC)cc12 (centres undefined) | 64*! | 67* | 29
CN1C(=S)N(CCCN2CCOCC2)C(=O)/C1=C\c1ccc2c(c1)OCO2 | -6 | 17 | -7
COc1ccc(N2CCN(C3CCCN(C(=O)c4ccccc4SC)C3)CC2)cc1 (centres undefined) | -10 | 7 | .
SMILES | hcGAS lum | NPYLR7 agonist | mcGAS inh
O=C(NC1=NC2=C(CCCC2)C2(CCCCC2)S1)c1ccc2c(c1)OCO2 | -1 | 7 | .
CCn1nc(C)cc1C(=O)N1CCCC(C(=O)Nc2ccc(-c3ccco3)cc2)C1 (centres undefined) | -6 | 2 | .
Cc1cc(O)c(CN2CCN(CCO)CC2)c2c1C(=O)/C(=C/c1cc3ccccc3o1)O2 | -4 | 80* | -6
CCC[C@H]1CN(C2CCCC2)C[C@@H]1NC(=O)CCc1n[nH]c(C)n1 | 0 | . | -3
Cc1ccc(/C=C2\SC(=S)N(CCC(=O)O)C2=O)cc1 | 4 | -3 | -1
O=C(COCc1ccccc1)NCCNc1nc(C2CC2)nc2ccccc12 | -1 | 3 | -4
O=C(C1CC1)N1CCN(c2cc(Oc3ccc(F)cc3Cl)ncn2)CC1 | -7 | 20 | -7
CNC(=O)C1CCCCN1C(=O)c1ccc(-c2cccc(C(F)(F)F)c2)o1 (centres undefined) | -6 | 2 | .
CN1CC(=O)N2C[C@@H](NC(=O)c3ccc4nccnc4c3)C[C@H]2C1=O | -5 | -4 | .
S=C(NCCCn1ccnc1)Nc1ccccc1 | -8 | 5 | .
CN(C)c1ccc(/C=C2/C(=O)NC(=O)N(Cc3ccccc3)C2=O)cc1 | 11 | 5 | -3
N#CCc1ccc(NC(=O)N2CCN(c3ncccc3NC(=O)c3ccc4c(c3)OCO4)CC2)cc1 | -1 | 15 | -5
Cc1cc(O)c(CN2CCN(CCO)CC2)c2c1C(=O)/C(=C/c1ccccc1)O2 | -5 | 16 | -6
Cc1ccccc1CNc1ncnc2c1ncn2C1OC(CO)C(O)C1O (centres undefined) | -10 | 78* | -6
CCOc1cc(/C=C2/Oc3cc(O)ccc3C2=O)cc(Cl)c1OCC(=O)N(C)C | -5 | 150* | .
CSc1nc2c(c(=O)[nH]1)C(c1ccc3c(c1)OCO3)C1C(=O)CCCC1=N2 (centres undefined) | -7 | 0 | .
N#Cc1cccc(C(=O)N2CCN(C(c3ccccc3)c3ccc(Br)cc3)CC2)c1 (centres undefined) | -2 | 42* | -8
CCOC(=O)c1sc(NC(=O)c2cc(C)no2)nc1C | 0 | 6 | -4
